Screens deposited in PubChem BioAssay by several laboratories.
rCAG RNA binder: binders of r(CAG) RNA repeats, primary screen, biochemical, fluorescence; actives 1.3% (n = 370,000); r(CAG) RNA repeat, TO-PRO-1 dye displacement fluorescence; AID 651821, 2012; inhibition, % at 3 µM;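 active = inhibition above the plate cutoff, the mean of all test compounds on that plate plus 3 SD, cut at about 35% in these data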;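 also: 0% = DMSO alone and 100% = 100 µM mitoxantrone as full dye displacement; higher means more dye released from RNA so lower well fluorescence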
A3G deaminase: APOBEC3G DNA deaminase inhibitors, primary screen, biochemical, fluorescence, single-stranded DNA substrate, uHTS. actives 0.28% (n = 330,000). AID 493012, 2011. DNA dC->dU-editing enzyme APOBEC-3G (Homo sapiens), Q9HC16. recombinant A3G, ssDNA deamination FAM/TAMRA fluorescence. inhibition, % at 20 µM;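 active = inhibition of at least 40% at 20 µM, with no more than 30% in the related APOBEC3A deaminase screen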;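 also: plate controls were DMSO wells with A3G for no effect and wells lacking A3G enzyme for full effect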
APOBEC3A inh: APOBEC3A ssDNA deaminase inhibitors, primary screen, selectivity assay for APOBEC3G inhibitor project, biochemical, FAM/TAMRA oligo cleavage fluorescence; inhibition, % at 20 µM; recombinant A3A, FAM/TAMRA ssDNA deamination fluorescence; AID 493011, 2011; actives 0.41% (n = 330,000); DNA dC->dU-editing enzyme APOBEC-3A (Homo sapiens), P31941;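 active = at least 40% inhibition at 20 µM here, with at most 30% in a related deaminase screen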;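 also: plate controls were A3A with DMSO for no effect and wells lacking A3A enzyme for full effect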
ALR inh: inhibitors of human ALR sulfhydryl oxidase, primary screen, biochemical, H2O2 detection, HRP-luminol luminescence, single point | FAD-linked sulfhydryl oxidase ALR (Homo sapiens), P55789 | purified ALR, DTT oxidation | inhibition, % (test concentration not listed) | actives 3.8% (n = 290,000) | AID 485317, 2010;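 active = mean replicate inhibition above about 79%, with every replicate also reaching it, limit read from the data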
Target sequence (P55789 whole entry, looked up): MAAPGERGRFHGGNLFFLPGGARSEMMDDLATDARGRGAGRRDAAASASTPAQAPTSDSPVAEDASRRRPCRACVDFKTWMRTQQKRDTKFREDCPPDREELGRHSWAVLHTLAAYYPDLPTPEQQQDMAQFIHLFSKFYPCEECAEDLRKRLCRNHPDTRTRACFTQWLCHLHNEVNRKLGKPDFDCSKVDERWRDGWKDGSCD
aDG glyco act: activators of alpha-DG glycosylation, primary screen, uHTS, Pro5-aDG cells, AlphaScreen | alpha-DG glycosylation AlphaScreen (IIH6); 0% Pro5, 100% B10-LARGE cell signal | activation, % at 10 µM | actives 0.22% (n = 360,000) | AID 624168, 2012;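 active = activation of at least 8% versus controls, or a plate z-score of at least 8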;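 also: Pro5 are CHO cells carrying HIG-tagged alpha-DG that lacks glycosylation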
PHOSPHO1 inh: PubChem AID 1565. actives 1.1% (n = 290,000). inhibition, % at 13.3 µM. Phosphoethanolamine/phosphocholine phosphatase (Homo sapiens), Q8TCT1. recombinant PHOSPHO1, absorbance phosphatase assay; in the data active = inhibition above about 60%
Target sequence (Q8TCT1 whole entry, looked up): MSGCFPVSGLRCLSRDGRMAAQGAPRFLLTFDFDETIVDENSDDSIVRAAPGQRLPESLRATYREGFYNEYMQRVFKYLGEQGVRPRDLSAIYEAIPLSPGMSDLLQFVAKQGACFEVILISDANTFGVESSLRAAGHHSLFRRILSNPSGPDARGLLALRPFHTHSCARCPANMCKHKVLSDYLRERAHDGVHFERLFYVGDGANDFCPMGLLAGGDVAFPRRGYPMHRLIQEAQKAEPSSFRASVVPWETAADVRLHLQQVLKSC
rCAG binder conf: small molecules binding CAG repeat RNA – biochemical, fluorescence, confirmation; shares compounds with rCAG RNA binder; r(CAG) RNA repeat, TO-PRO-1 dye displacement fluorescence; inhibition, % at 3 µM; actives 70% (n = 4,300);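 active = inhibition above a per-plate cutoff, the mean inhibition of sample wells plus 3 SD, cut at about 35% in these data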;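 also: loss of TO-PRO-1 fluorescence as compound displaces dye from 1x1 AA loop RNA; 0% = DMSO only wells and 100% = 100 µM mitoxantrone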
dCAG dye counter: displacement of TO-PRO-1 from CAG DNA duplex, counter-screen for rCAG RNA repeat binder project, biochemical, fluorescence, TO-PRO-1 dye, d(CAG) DNA oligo | actives 94% (n = 4,300) | shares compounds with rCAG RNA binder | d(CAG) DNA oligo TO-PRO-1 dye displacement | inhibition, % at 3 µM;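 active = inhibition above its plate's cutoff, the mean test-well inhibition plus 3 SD, cut at about 4.8% in these data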;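 also: 0% = DNA dye mix with DMSO and 100% = 100 µM mitoxantrone; hits displace the dye from DNA and so lower well fluorescence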
* hit, by the source's call. Most compounds without a hit are left out; they make up all but 5.4% or so of the library.

Screening C[C@H]1CN([C@@H](C)CO)C(=O)CCCn2cc(nn2)CO[C@@H]1CN(C)C(=O)Nc1ccc(N2CCCCC2)cc1 returned rCAG RNA binder 1 and aDG glyco act 0.
O=c1ccc2cc3c([nH]c4ccc(Br)cc43)oc-2c1O was read as rCAG RNA binder 100*, A3G deaminase 82, APOBEC3A inh 73, ALR inh 99*, aDG glyco act 0, PHOSPHO1 inh 7, rCAG binder conf 92* and dCAG dye counter 68*.
For CC(C)(C)c1ccc(N/N=C(\C#N)S(=O)(=O)C(C)(C)C)cc1 the results were rCAG RNA binder 36*, A3G deaminase -5, APOBEC3A inh -4, ALR inh 4, aDG glyco act 0, PHOSPHO1 inh -4, rCAG binder conf 50* and dCAG dye counter 19*.
Cc1cc(NC(=S)N(Cc2cccc(Br)c2)CC2CCC(C(=O)O)CC2)ccc1Cl (configuration not stated) was read as rCAG RNA binder 46*, aDG glyco act 0, PHOSPHO1 inh -19, rCAG binder conf 64* and dCAG dye counter 24*.
For CN(CCC#N)C(=O)COC(=O)c1c2c(nc3ccccc13)/C(=C\c1ccco1)CC2 the results were rCAG RNA binder 65*, aDG glyco act 0, rCAG binder conf 57* and dCAG dye counter 31*.
`CCOc1ccc(NS(=O)(=O)c2ccc(C(=O)N(C)CC(=O)Nc3ccccc3Br)cc2)cc1` gave rCAG RNA binder 4 and aDG glyco act 0.
Screening CCCCNC(=O)c1onc(CSc2ccc(F)cc2)c1C(=O)O returned rCAG RNA binder 13, A3G deaminase -10, APOBEC3A inh -4, ALR inh 11, aDG glyco act 0 and PHOSPHO1 inh 3.
For CN(C)CCN(C(=O)CCS(=O)(=O)c1ccccc1)c1nc2cc3c(cc2s1)OCO3 the results were rCAG RNA binder -3, A3G deaminase -4, APOBEC3A inh 0, ALR inh 5, aDG glyco act 0 and PHOSPHO1 inh 18.
`CCCCCCC(=O)N(O)C1CC(=O)N(Cc2ccccc2)C1=O` (configuration not stated) gave rCAG RNA binder 10, A3G deaminase -5, APOBEC3A inh -4, ALR inh 11, aDG glyco act 0 and PHOSPHO1 inh -22.
`CCOc1ccc(NC(=O)CSc2nc(=O)n(CCN3CCOCC3)c3c2CCCC3)cc1` gave rCAG RNA binder -1, A3G deaminase -6, APOBEC3A inh -2, ALR inh -4 and aDG glyco act 0.
CCCNC(=O)C1(C)CCCN(C(=O)c2c(F)ccc(C)c2F)C1 (configuration not stated) was read as rCAG RNA binder -1 and aDG glyco act 0.
For O=C(O)COc1ccccc1-c1nc(-c2ccccc2)c(-c2ccccc2)[nH]1 the results were rCAG RNA binder 63*, A3G deaminase 1, APOBEC3A inh -1, ALR inh 98*, aDG glyco act 0, PHOSPHO1 inh 19, rCAG binder conf 51* and dCAG dye counter 13*.
COc1ccc(C(=O)Nc2ccc(S(=O)(=O)Nc3nccc(C)n3)cc2)cc1 was read as rCAG RNA binder 5, A3G deaminase -10, APOBEC3A inh -5, aDG glyco act 0 and PHOSPHO1 inh 33.
Screening CCOc1ccc(N2CC(C(=O)Nc3ccc(S(=O)(=O)Nc4nccs4)cc3)CC2=O)cc1 (configuration not stated) returned rCAG RNA binder 49*, A3G deaminase -8, APOBEC3A inh -5, ALR inh 3, aDG glyco act 0, PHOSPHO1 inh 31, rCAG binder conf 34 and dCAG dye counter 12*.
Screening CC1(C(=O)NS(=O)(=O)c2ccc(Cl)s2)CCN1C(=O)C1(c2ccc(Cl)cc2)CCC1 (configuration not stated) returned rCAG RNA binder 62*, aDG glyco act 1, rCAG binder conf 59* and dCAG dye counter 21*.
O=C1CSc2ccc(C(=O)N3CCCC(C(=O)N4CCN(c5ccc(F)cc5)CC4)C3)cc2N1 (configuration not stated) was read as rCAG RNA binder 3.
NS(=O)(=O)c1cccc(NS(=O)(=O)c2ccc(/C=C/C(=O)OCC(=O)c3ccccc3)cc2)c1 was read as rCAG RNA binder 60*, A3G deaminase -13, APOBEC3A inh -2, aDG glyco act 0, PHOSPHO1 inh 34, rCAG binder conf 54* and dCAG dye counter 22*.
For O=C(O)C(Cc1ccccc1)N1C(=O)/C(=C/c2cccc3ccccc23)SC1=S (configuration not stated) the results were ALR inh 47 and PHOSPHO1 inh 24.
COC(=O)c1c(NC(=O)/C=C/C(=O)O)sc(C)c1-c1ccc(C(C)C)cc1 was read as rCAG RNA binder 52*, A3G deaminase -3, APOBEC3A inh -3, ALR inh 33, aDG glyco act 1, PHOSPHO1 inh -112, rCAG binder conf 51* and dCAG dye counter 16*.
For CN1[C@@H](Cc2ccccc2)COc2cc(F)ccc2S1(=O)=O the results were rCAG RNA binder 2.
Screening C=CCOC(=O)N1CCN(C(=O)c2ccc3nc(C)n(C4CCCC4)c3c2)CC1 returned rCAG RNA binder 1.
`CCCn1c(O)c(C=Nc2ccccc2)sc1=S` gave rCAG RNA binder -1, A3G deaminase -4, APOBEC3A inh -5, ALR inh -1, aDG glyco act 0 and PHOSPHO1 inh 41.
